This passage reports growth results from PubChem BioAssay (NCI).

Some test systems named below: SK-MEL-2 melanoma; EKVX NSCLC; SN12C renal; UO-31 renal; TK-10 renal; CAKI-1 renal; A498 renal; CCRF-CEM leukemia; MOLT-4 leukemia.
What all share (experiment): NCI-60 one-dose screen, 48 h (100 = growth as untreated, 0 = no growth, -100 = all killed)
Common to all, as to conditions: 10 µM unless noted

This is part of a sample that, as a whole, favours compounds with a hit. Of some 83,000 tested, about 20% had one in any assay.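 How to read the values: 0–100, growth inhibition (40 = 60% inhibited); 0, no net growth; -100 to 0, cell death (-40 = 40% of starting cells died; -100 = all dead).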 A number with no mark means an inactive call. Calls of active or inactive are those of the source. Rule for the calls: active = growth percent below 10; inactive = the rest.

With `COCCn1c(-c2csc(-c3cn(C)c4ccc(OC)cc34)n2)cc2cccnc21`, the growth is 54% in the assay with SK-MEL-2 melanoma; 58.5% in the assay on EKVX NSCLC; 80.2% in the assay with SN12C renal; 54.9% with UO-31 renal; 43.6% with TK-10 renal; 74.8% with CAKI-1 renal. The growth in the assay on A498 renal was 60.8%; with CCRF-CEM leukemia, 41.3%; with MOLT-4 leukemia, 54.4%.
Regarding `COC1=CC(c2ccc[nH]2)=N/C1=C\c1[nH]c(C)c(C(=O)OCc2ccccc2)c1C`, the growth was -63.1% (active) in the assay with SK-MEL-2 melanoma; -33.5% (active) with EKVX NSCLC; -29.4% (active) in the assay with SN12C renal; -87.9% (active) in the assay on UO-31 renal; -4.94% (active) in the assay with TK-10 renal; -40.7% (active) in the assay on CAKI-1 renal. For the same compound, the growth was -37.7% (active) with A498 renal, 13.4% with CCRF-CEM leukemia and -7.67% (active) with MOLT-4 leukemia.
`O=C1COCCN1c1ccc(Nc2nc(Cl)nc(OCc3cn(Cc4ccccc4)nn3)n2)cc1`: the growth in the assay on SK-MEL-2 melanoma is 85.6%; with EKVX NSCLC, 99.5%; with SN12C renal, 94.2%; in the assay on UO-31 renal it was 73.6%; in the assay with TK-10 renal it was 98.6%; in the assay on CAKI-1 renal it was 84.4%. Also, the growth with A498 renal is 92.2%; in the assay on CCRF-CEM leukemia, 60%; with MOLT-4 leukemia it was 62%.
As to `COCCn1cc(-c2nc(-c3cc4cccnc4n3CCOC)cs2)c2cc(OC)ccc21`, the growth with SK-MEL-2 melanoma was 71.6%; in the assay on EKVX NSCLC it was 26%; in the assay with SN12C renal it was 78.8%; in the assay with UO-31 renal, 61.9%; in the assay on TK-10 renal it was 14%; in the assay with CAKI-1 renal it was 70.4%. Further, the figures for the growth with A498 renal, in the assay on CCRF-CEM leukemia and in the assay on MOLT-4 leukemia were 66.8%, 35.2% and 58.4%, respectively.
Take `N=C(N)c1ccc(-c2ccc(-c3ccc(Cl)cc3)s2)nc1`: the growth with SK-MEL-2 melanoma was 103%; with EKVX NSCLC, 59.1%; with SN12C renal, 52.5%; with UO-31 renal, 44.6%; in the assay with TK-10 renal, 103%; in the assay on CAKI-1 renal it was -65% (active). Besides, the growth in the assay on A498 renal is 84.5%; in the assay with CCRF-CEM leukemia, -45.8% (active); in the assay on MOLT-4 leukemia, -57.8% (active).
For the compound `N#CC1=C(N)Oc2c(sc3c(Br)cccc23)C1c1ccc(F)cc1` (stereo unspecified), the growth in the assay on SK-MEL-2 melanoma was 37%; with EKVX NSCLC, 45.6%; in the assay on SN12C renal it was 27.4%; in the assay with UO-31 renal it was 34.4%; in the assay with TK-10 renal, 43.1%; in the assay on CAKI-1 renal it was 46.6%. The values for the growth in the assay on A498 renal, with CCRF-CEM leukemia and with MOLT-4 leukemia were 17.8%, 18.4% and 5.38% (active), respectively.
Consider `CO/N=C(/C)c1ccc(NC(=O)CSc2nnc(-c3ccncc3)n2-c2ccccc2)cc1`, for which the growth was 67.6% with SK-MEL-2 melanoma; 64.3% in the assay with EKVX NSCLC; 36.1% in the assay with SN12C renal; 9.43% (active) with UO-31 renal; -15.3% (active) with TK-10 renal; 26.8% in the assay on CAKI-1 renal. Further, the results for the growth in the assay with A498 renal, in the assay with CCRF-CEM leukemia and with MOLT-4 leukemia were 89.7%, 91.6% and 92.2%, respectively.
For `CC(C)N1CN2C(=S)NC3C2N(C1)C(=S)N3C` (stereo unspecified), the growth in the assay with SK-MEL-2 melanoma was 93.4%; in the assay on EKVX NSCLC, 103%; with SN12C renal, 97.6%; in the assay on UO-31 renal, 95.9%; in the assay with TK-10 renal, 97.2%; with CAKI-1 renal it was 92.6%. Also, the results for the growth in the assay with A498 renal, in the assay on CCRF-CEM leukemia and with MOLT-4 leukemia were 102%, 94.8% and 104%, respectively.
For the compound `Cc1nc2c(=O)[nH]c(SCC(=O)Nc3cccc(F)c3)nc2[nH]c1=O`, the growth in the assay with SK-MEL-2 melanoma was 103%; in the assay on EKVX NSCLC, 104%; in the assay on SN12C renal, 100%; in the assay on UO-31 renal, 84%; in the assay with TK-10 renal, 105%; with CAKI-1 renal it was 89.3%. Also, the growth with A498 renal is 111%; in the assay with CCRF-CEM leukemia, 90.8%; with MOLT-4 leukemia, 100%.
Take `NC(=O)CCC(C(=O)O)N1C(=O)c2ccc(O)cc2C1=O` (stereo unspecified): the growth with SK-MEL-2 melanoma is 97%; with EKVX NSCLC, 101%; in the assay with SN12C renal, 108%; in the assay on UO-31 renal it was 93.1%; in the assay with TK-10 renal, 114%; in the assay on CAKI-1 renal, 80%. The growth in the assay on A498 renal was 115%; with CCRF-CEM leukemia it was 91.1%; in the assay on MOLT-4 leukemia, 59.1%.
For the compound `COc1ccc(C(=O)Nc2ncc(Cc3cccc(Cl)c3)s2)cc1OC`, the growth in the assay on SK-MEL-2 melanoma was 8.92% (active); in the assay with EKVX NSCLC, 34.1%; in the assay on SN12C renal, 39.9%; in the assay with UO-31 renal, 31.2%; in the assay on TK-10 renal it was 38.5%; in the assay on CAKI-1 renal, 12.8%. Further, the growth is 0.53% (active) in the assay with A498 renal, 17.3% in the assay on CCRF-CEM leukemia and 29.2% in the assay on MOLT-4 leukemia.
In the case of `CC(C)(C)n1cc(-c2ccnc(NCCNS(=O)(=O)c3cccc4ccccc34)c2)c(-c2cccc(F)c2)n1`, the growth in the assay with SK-MEL-2 melanoma is -35.3% (active); in the assay on EKVX NSCLC it was 8.04% (active); with SN12C renal, -88.4% (active); in the assay on UO-31 renal it was -38.2% (active); with TK-10 renal, -80% (active); in the assay on CAKI-1 renal, -54.7% (active). The growth is -73.1% (active) in the assay on A498 renal, 11% with CCRF-CEM leukemia and -15.5% (active) in the assay on MOLT-4 leukemia.
As to `CN1CCN(C(=O)OCc2ccc3c(Cl)cc(Cl)c(O)c3n2)CC1`, the growth was 76% with SK-MEL-2 melanoma; 79.7% with EKVX NSCLC; 56.9% with SN12C renal; 34% in the assay on UO-31 renal; 105% in the assay with TK-10 renal; 55.1% with CAKI-1 renal. Further, the growth in the assay with A498 renal is 106%; with CCRF-CEM leukemia it was 40.5%; in the assay with MOLT-4 leukemia it was 8.31% (active).
On to `CCOC(=O)C#Cc1c(C(=O)OCC)nnn1[C@@H]1O[C@H](CO)[C@H]2OC3(CCCCC3)O[C@H]21`, for which the growth with SK-MEL-2 melanoma is 106%; in the assay with EKVX NSCLC, 105%; with SN12C renal, 75.6%; with UO-31 renal, 5.58% (active); in the assay with TK-10 renal it was -3.79% (active); with CAKI-1 renal it was -99.7% (active). Further, the growth is 110% in the assay with A498 renal, 6.89% (active) in the assay on CCRF-CEM leukemia and 22.3% in the assay with MOLT-4 leukemia.
